# In all, about 52,000 compounds went through this assay and about 4,300 (8.3%) were called active. Only a selection was taken, and actives are over-represented in it overall. Unmarked numbers belong to inactive results. No stated cut-off is given here; in the data, active means survival mostly below about 52% (no sharp cut-off); inactive means mostly above about 56%.
# System: DeltatarO mutant
# Test: growth inhibition of S. aureus wild type versus tarO mutant, primary screen, teichoic acid synthesis inhibitors, RN4220, OD600 (AID 463173)
# Details: OD600, 18 h, stronger effect = lower value, screened at 18.75 µg/mL (by protocol)
row,SMILES,survival
1,CCS(=O)(=O)NCCc1sc2nc(-c3ccc(OC)cc3)nn2c1C,72%
2,Cn1c(SCC(=O)Nc2ccccc2F)nc2c([nH]c3ccccc32)c1=O,115%
3,CC(C)CNCC1OCc2ccccc2CO1,98%
4,CCC(Sc1nc2ncccc2[nH]1)C(=O)Nc1ccccc1F (stereo not given),112%
5,COc1cccc(Cn2nnc3c(=O)[nH]c(C4CCCN(C(=O)c5ccc(C)cc5)C4)nc32)c1 (stereo not given),90%
6,Cc1ccc(C(=O)Nc2cccc(C(=O)O)c2)cc1S(=O)(=O)N1CCCC1,81%
7,Cc1ccc(-c2nn(CC(=O)NC3CCCC3)c3c2cnc2ccc(F)cc23)cc1C,93%
8,Cc1ccc(C(C)C)c(OCCCn2c(=O)oc3ccc(C)cc32)c1,-5% (active)
9,Cc1cc(C)c(NC(=O)Cn2nnc(-c3ccccc3)n2)c(C)c1,63%
10,COc1ccc(-n2nc(C(=O)N3CCC(C)CC3)c3c4ccccc4n(C)c3c2=O)cc1Cl,87%
11,Cc1cccc(NC(=O)Nc2ccc(Br)cc2)n1,126%
12,CCC(Oc1ccccc1)C(=O)Nc1nnc(S(=O)(=O)Nc2ccccc2)s1 (stereo not given),40% (active)
13,CCc1ccc2oc(-c3ccc(NC(=O)c4ccc(OC)c(Br)c4)cc3)nc2c1,60%
14,Cc1cc(OC(=O)c2cc(-c3ccc4c(c3)OCCO4)on2)ccc1Cl,-1% (active)
15,CCc1ccc(NC(=O)CSc2ccc3nnc(CCNS(=O)(=O)c4ccc(OC)cc4)n3n2)cc1,81%
16,CCOc1ccc(-n2c(=O)c3c4c(sc3n(Cc3cc(=O)n5cc(Cl)ccc5n3)c2=O)CCC4)cc1,64% (active)
17,O=C(NC1CCCCCC1)C1c2ccccc2C(=O)N1Cc1ccc(F)cc1 (stereo not given),111%
18,O=C1CC(c2ccccc2)Sc2ccccc2N1Cc1ccccc1F (stereo not given),96%
19,CCNC(=O)C1CCCN(c2nnc(C)c3c(C)n(-c4ccc(C)cc4)nc23)C1 (stereo not given),78%
20,COc1ccc(CCNC(=O)c2ccc3nc(Cc4ccccc4)oc3c2)cc1OC,99%
21,O=C(NC1CC(=O)N(c2ccccc2)C1)c1cc2ccccc2o1 (stereo not given),89%
22,Cc1ccc(CNS(=O)(=O)c2cc3c(cc2C)NC(=O)CO3)cc1,79%
23,COCCN1C(=O)c2[nH]nc(-c3c(C)cc(C)cc3O)c2C1c1cccc(O)c1 (stereo not given),57%
24,COc1ccc2c(c1)cc1c(=O)n(CC(=O)NC3CCCCC3)nc(C)n12,70%
25,CCC1CCCCN1S(=O)(=O)c1ccc(NC(=O)c2cc(=O)c3c(C)cc(C)cc3o2)cc1 (stereo not given),45%

# From PubChem BioAssay AID463173 (ICCB-Longwood Screening Facility, Harvard Medical School, 2010)
